The source of these data is the antibiotic and cytotoxicity screens of Wong et al. (2023).

The campaign covered roughly 39,000 compounds. About 3,300 (8.5%) were called active. Only a selection was taken, and actives are over-represented in it overall.

This test has as its system HepG2. The test can be described thus: cytotoxicity call (relative viability < 0.9). Particulars: 10 µM.
As to `Cl.NCC(CC(=O)O)c1ccc(Cl)cc1` (racemic), the cytotoxicity call is “inactive”.

Consider `O=C1CC[C@]2(CCCN(Cc3cnc[nH]3)C2)N1`, for which the cytotoxicity call is “inactive”.

As for `C=CCN1CCC23c4c5ccc(O)c4OC2C(=O)CCC3(O)C1C5.Cl` (centres undefined), the cytotoxicity call is “inactive”.

With `CNC(=O)Oc1ccc2c(c1)C1(C)CCN(C)C1N2C.O=S(=O)(O)O` (centres undefined), the cytotoxicity call is “active”.

For `C[C@@H](N)Cc1ccc2occc2c1`, the cytotoxicity call is “inactive”.

For `Cc1cc2ccccc2n1CCN`, the cytotoxicity call was “inactive”.

For the compound `CN(C)C(=O)N[C@H]1CN[C@H]2CCCO[C@H]21`, the cytotoxicity call is “inactive”.

`NCCc1c[nH]c2ccc(C(N)=O)cc12`: the cytotoxicity call is “inactive”.

On to `OCC(Br)(Br)Br`, for which the cytotoxicity call was “inactive”.

With `O=C(NCc1ccccn1)[C@]12CNC[C@H]1COC2`, the cytotoxicity call was “inactive”.

For the compound `Cc1ccc2n[nH]c(CN)c2c1`, the cytotoxicity call was “inactive”.

In the case of `O=C1NC(=S)NC(=O)C1c1ccccc1`, the cytotoxicity call was “inactive”.

As to `NC[C@@H](CS(=O)(=O)O)c1ccc(Cl)cc1`, the cytotoxicity call is “inactive”.

`Cn1ccnc1N1CCNCC1`: the cytotoxicity call was “inactive”.

On to `CSC1=NN1c1cc(C)nc(N)n1`, for which the cytotoxicity call is “inactive”.

Turning to `CC12CCC3C(CCC4CC(O)CCC43C)C1CCC2O` (centres undefined), the cytotoxicity call was “inactive”.

As for `O=C(O)C[C@H]1CC[C@@H]2NC[C@H](O)COC[C@H]2O1`, the cytotoxicity call is “inactive”.

Turning to `O=C(CN1CCOCC1)c1ccc(O)cc1O`, the cytotoxicity call was “inactive”.

Take `Cc1c(N)nc([C@H](CC(N)=O)NC[C@@H](N)C(N)=O)nc1C(=O)N[C@H](C(=O)N[C@@H](C)[C@H](O)[C@@H](C)C(=O)N[C@@H](C(=O)NCCc1nc(-c2nc(C(=O)NCCC[S+](C)C)cs2)cs1)[C@@H](C)O)[C@@H](O[C@H]1O[C@H](CO)[C@H](O)[C@@H](O)[C@H]1O[C@H]1O[C@H](CO)[C@@H](O)[C@H](OC(N)=O)[C@@H]1O)c1cnc[nH]1`: the cytotoxicity call is “inactive”.

Consider `CC1OC(OC2C=C3CCC4C(CCC5(C)C(c6ccc(=O)oc6)CCC45O)C3(C)CC2)C(O)C(O)C1O` (centres undefined), for which the cytotoxicity call was “active”.

Take `C[C@H]1C[C@@H]2CNC[C@@H]2O1`: the cytotoxicity call was “inactive”.

With `Cc1cc(O)c2c(=O)c3c(O)cc(O)c4c5c(O)cc(O)c6c(=O)c7c(O)cc(C)c8c1c2c(c34)c(c78)c65`, the cytotoxicity call was “active”.

As to `Nc1ncnc2c1ncn2CCOCP(=O)(O)O`, the cytotoxicity call is “inactive”.

For the compound `COC(=O)[C@@]1(Cc2ccccc2N=[N+]=[N-])N=C(c2ccc(OCCCO)cc2)O[C@H]1c1ccccc1N=[N+]=[N-]`, the cytotoxicity call was “inactive”.

For `C1CO[C@@]2(C1)CCNC2`, the cytotoxicity call is “inactive”.

`N#[N+]CC(=O)CC[C@H](N)C(=O)O`: the cytotoxicity call is “inactive”.

`Cc1cccc(N2CCNCC2)n1`: the cytotoxicity call was “inactive”.

Turning to `N[C@H]1CCN(c2cccnc2)C1`, the cytotoxicity call was “inactive”.

On to `CC(=O)O[C@H]1C[C@H](O[C@H]2[C@@H](O)C[C@H](O[C@H]3[C@@H](O)C[C@H](O[C@H]4CC[C@@]5(C)[C@@H](CC[C@H]6[C@@H]5C[C@@H](O)[C@]5(C)[C@@H](C7=CC(=O)OC7)CC[C@]65O)C4)O[C@@H]3C)O[C@@H]2C)O[C@H](C)[C@H]1O[C@@H]1O[C@H](CO)[C@@H](O)[C@H](O)[C@H]1O`, for which the cytotoxicity call is “active”.

For `O=C(O)/C=C/CO`, the cytotoxicity call was “inactive”.

In the case of `CC1=C2CCC3C4CCC(=O)C4(C)CCC3C2(C)CCC1=O` (centres undefined), the cytotoxicity call is “inactive”.

Turning to `C[C@H](O)[C@]12[C@@H]3CC=C[C@H]1N2CC3` (some centres undefined), the cytotoxicity call is “inactive”.

`CCC(N)C(O)c1ccc(O)c(O)c1.Cl` (centres undefined): the cytotoxicity call was “active”.

Consider `COC(=O)[C@@]1(Cc2ccccc2N=[N+]=[N-])N=C(c2ccc(OCCCO)cc2)O[C@H]1c1ccccc1CN=[N+]=[N-]`, for which the cytotoxicity call is “inactive”.

For `CN1C(=O)NC(=O)/C(=C\c2ccc(O)cc2)C1=O`, the cytotoxicity call was “inactive”.

With `N#Cc1nn(-c2c(Cl)cc(C(F)(F)F)cc2Cl)c(N)c1S(=O)C(F)(F)F` (centres undefined), the cytotoxicity call was “active”.

Turning to `C[C@H](CO)N1C[C@H](C)[C@@H](CN(C)C(=O)Oc2ccccc2)OCc2ccccc2-c2c(n(C)c3ccccc23)C1=O`, the cytotoxicity call was “inactive”.

On to `Cc1nc(N2CCN(C)CC2)ccc1N`, for which the cytotoxicity call is “inactive”.

Consider `N=C(N)NO`, for which the cytotoxicity call is “inactive”.

Turning to `Cc1c(N)nc([C@H](CC(N)=O)NC[C@@H](N)C(N)=O)nc1C(=O)N[C@H](C(=O)N[C@@H](C)[C@H](O)[C@@H](C)C(=O)N[C@@H](C(=O)NCCc1nc(-c2nc(C(=O)NCCC[S+](C)C)cs2)cs1)[C@@H](C)O)[C@@H](O[C@H]1O[C@H](CO)[C@H](O)[C@@H](O)[C@H]1O[C@H]1O[C@H](CO)[C@@H](O)[C@H](OC(N)=O)[C@@H]1O)c1c[nH]cn1`, the cytotoxicity call is “inactive”.

Take `CN1CCc2cc([C@H](CN)N(C)C)ccc21`: the cytotoxicity call was “inactive”.

In the case of `CNC(=O)Oc1ccc2c(c1)C1(C)CCN(C)C1N2C.O=C(O)c1ccccc1O` (centres undefined), the cytotoxicity call is “active”.

Take `CN1C[C@@H](C(=O)O)CN2CCN(C(=O)c3ccncc3F)C[C@@H]2C1`: the cytotoxicity call is “inactive”.

Consider `C[C@H](N)Cn1ccc2cc(F)c(Cl)cc21`, for which the cytotoxicity call is “inactive”.

As to `N[C@H]1CCCN(Cc2cccnc2)C1`, the cytotoxicity call was “inactive”.

On to `C[C@H](CO)N1C[C@H](C)[C@@H](CN(C)C(=O)Oc2ccc3ccccc3c2)OCc2cn(nn2)CCCC1=O`, for which the cytotoxicity call was “inactive”.

Consider `CC(=O)OC1C(=O)C2(C)C(O)CC3OCC3(OC(C)=O)C2C(OC(=O)c2ccccc2)C2(O)CC(O)C(C)=C1C2(C)C` (centres undefined), for which the cytotoxicity call was “active”.

Regarding `Nc1ccc([As](=O)(O)O)cc1`, the cytotoxicity call is “inactive”.

As for `O=c1n(Cl)c(=O)n(Cl)c(=O)n1Cl`, the cytotoxicity call was “inactive”.

For `CN1C(=O)/C(=C/c2cn(CC(=O)N3CCOCC3)c3ccccc23)C(=O)NC1=S`, the cytotoxicity call was “inactive”.

Take `NCCc1cccs1`: the cytotoxicity call is “inactive”.

Take `CC1(C)C(=O)C=CC2(C)C1CC(O)C1(C)C2CCC2(C)C(c3ccoc3)OC(=O)C3OC321` (centres undefined): the cytotoxicity call was “active”.

On to `O=C1CNC[C@@H]2c3cccc(F)c3CCN12`, for which the cytotoxicity call was “inactive”.

As to `N[C@@H](Cn1oc(=O)[nH]c1=O)C(=O)O`, the cytotoxicity call was “inactive”.

Regarding `CCOC(OCC)P(=O)(O)CCCN`, the cytotoxicity call is “inactive”.

For the compound `C1CC2(CCN1)OCCO2`, the cytotoxicity call was “inactive”.

Consider `O=C(c1ccccc1)C12CN3CN(CN(C3)C1)C2`, for which the cytotoxicity call was “inactive”.

With `NCC(=O)c1ccccc1`, the cytotoxicity call was “inactive”.

For the compound `C=C(C)c1cc2cc(C(C)=O)c(O)cc2o1`, the cytotoxicity call is “active”.

Consider `OC[C@@H]1[C@@H](O)[C@H](O)[C@H]2[C@@H](O)CCN21`, for which the cytotoxicity call was “inactive”.

Take `O.O.O.O=C([O-])C1[O][Sb]2[O]C(=O)C([O]2)C(C(=O)[O-])[O][Sb]2[O]C(=O)C1[O]2.[K+].[K+]` (centres undefined): the cytotoxicity call was “active”.

In the case of `CCN1C[C@]2(COC)CC[C@H](O)[C@@]34[C@@H]2[C@@H](OC)[C@@H]([C@@H]13)[C@@]1(OC(C)=O)C[C@H](OC)[C@H]2C[C@H]4[C@@H]1[C@@H]2OC(C)=O`, the cytotoxicity call is “inactive”.

With `CN[C@@H]1[C@@H]2[C@H]3CCN2C[C@H]1O3`, the cytotoxicity call is “inactive”.

Regarding `CCCCCCCCCC(=O)O[C@@H]1[C@@H](C)[C@]2(O)[C@@H](C=C(CO)C[C@]3(O)C(=O)C(C)=C[C@@H]23)[C@@H]2C(C)(C)[C@@]12OC(=O)CCCCCCCCC`, the cytotoxicity call was “active”.

Turning to `NC[C@@H](CC(=O)O)c1ccc(Cl)cc1`, the cytotoxicity call is “inactive”.

As to `CCC(c1cccc(O)c1)C(C)CN(C)C.Cl` (centres undefined), the cytotoxicity call was “inactive”.

Consider `CN1C[C@@H]2c3nc(N(C)C)ncc3CS(=O)(=O)[C@H]2C1`, for which the cytotoxicity call was “inactive”.

For the compound `NCCO.NCCO.O[AsH]O[AsH]O` (centres undefined), the cytotoxicity call is “active”.

`Br.COc1ccc2c(c1)C13CCCCC1C(C2)N(C)CC3` (centres undefined): the cytotoxicity call was “inactive”.

With `COC(=O)C[C@](O)(CCC(C)(C)O)C(=O)O[C@@H]1C(OC)=C[C@]23CCCN2CCc2cc4c(cc2[C@H]13)OCO4`, the cytotoxicity call is “active”.

For `O[C@H]1[C@H]2[C@H](O)CCCN2C[C@H]1O`, the cytotoxicity call is “inactive”.

As to `CC(C)Oc1ncccc1CN`, the cytotoxicity call was “inactive”.

Take `COC(=O)C1=CCCN(C)C1`: the cytotoxicity call is “inactive”.

For the compound `Cc1[nH]c2ccccc2c1CCN`, the cytotoxicity call is “inactive”.

For the compound `O=C(O)[C@H]1[C@H](C(=O)O)[C@H]2CC[C@@H]1O2`, the cytotoxicity call was “inactive”.

In the case of `C[C@@H]1CN([C@H](C)CO)C(=O)CCCn2cc(nn2)CO[C@H]1CN(C)C(=O)Oc1cccc2ccccc12`, the cytotoxicity call was “inactive”.

In the case of `Cc1ccc(N=CN(C)C=Nc2ccc(C)cc2C)c(C)c1`, the cytotoxicity call was “inactive”.

Turning to `OCc1ccc2c(c1)OCO2`, the cytotoxicity call is “inactive”.

As to `COCCCNC(=O)[C@H]1N[C@H]2C[C@@H]1C[C@@H]2F`, the cytotoxicity call is “inactive”.
